High-throughput results (PubChem BioAssay)
A selection: hits, their analogues and other compounds. The true share with any hit is near 2.3%.
PTHR1 agonist: qHTS for PTHR1 Agonists: Primary Screen; HEK293 GP2 PTHR1 cells, GloSensor cAMP luminescence, 1 h; Potency, µM (top dose mostly 115 µM), without a hit: at the top dose activation, hits mostly activators; hit rate 0.075% among 410,000; AID 743266, 2014; also: nearly all actives have a fitted effect of over 55% in size
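HEK-293-derived GP2 cells expressing PTHR1 and a GloSensor cAMP reporter, 3,000/well, plated overnight, given luciferin plus IBMX (each 0.5 mM as added) for 1 h at 37 °C, then compound for 1 h at 37 °C. Luminescence was read after 15 min at room temperature.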
GLS inhibitor: qHTS for Inhibitors of Glutaminase (GLS) | Glutaminase kidney isoform, mitochondrial (Homo sapiens), O94925 | GLS enzymatic activity, qHTS titration | Potency, µM (titrated, usually from 45.5 µM), for the others: top-dose activity change, negative = inhibition, actives largely listed as inhibitors | hit rate 0.21% among 410,000 | AID 624170, 2012; also: % is scaled to controls: 0 for no effect and ±100 for the full control effect
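Compounds were pin-transferred onto hKGA, after which L-glutamine (1 mM solution) and a detection mix of glutamate oxidase, HRP and Amplex Red were added. Initial and 30 min RT fluorescence reads were collected.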
ALOX12 inh: Primary qHTS assay for inhibitors of human arachidonate 12S-lipoxygenase (ALOX12): Round 2; Potency, µM (titrated, usually from 108 µM), for inactives: at the highest dose activity change, negative = inhibition, hits mostly inhibitors; purified 12hLO, xylenol orange hydroperoxide absorbance; Polyunsaturated fatty acid lipoxygenase ALOX12 (Homo sapiens), P18054; AID 1671190, 2021; hit rate 1.1% among 580,000; also: % is scaled to controls: 0 for no effect and ±100 for the full control effect
Target sequence (P18054 whole entry, looked up): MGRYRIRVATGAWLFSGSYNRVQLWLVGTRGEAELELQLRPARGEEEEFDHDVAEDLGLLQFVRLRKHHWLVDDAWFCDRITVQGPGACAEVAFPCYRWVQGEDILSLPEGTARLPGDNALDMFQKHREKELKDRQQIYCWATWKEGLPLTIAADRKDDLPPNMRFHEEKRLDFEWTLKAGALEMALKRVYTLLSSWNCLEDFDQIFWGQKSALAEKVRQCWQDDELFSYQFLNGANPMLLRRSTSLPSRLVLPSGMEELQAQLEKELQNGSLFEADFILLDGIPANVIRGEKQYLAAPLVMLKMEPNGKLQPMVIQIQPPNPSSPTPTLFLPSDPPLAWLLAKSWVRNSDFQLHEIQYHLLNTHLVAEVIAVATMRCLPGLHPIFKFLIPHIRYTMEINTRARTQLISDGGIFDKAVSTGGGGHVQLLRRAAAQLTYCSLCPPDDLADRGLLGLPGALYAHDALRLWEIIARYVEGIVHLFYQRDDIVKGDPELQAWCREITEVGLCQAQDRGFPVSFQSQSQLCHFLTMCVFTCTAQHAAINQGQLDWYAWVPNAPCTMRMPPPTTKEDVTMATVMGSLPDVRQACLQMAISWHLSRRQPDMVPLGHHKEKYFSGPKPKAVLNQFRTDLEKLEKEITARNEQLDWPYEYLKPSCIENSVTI
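Purified human 12hLO at 150 nM in 25 mM Hepes, 0.01% Triton X-100, pH 7.0, preincubated 15 min at room temperature with compound. Reaction started with 40 uM arachidonic acid, 30 min at room temperature. Hydroperoxide measured by Fe-xylenol orange, 573/405 nm absorbance ratio.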
GLP-1R inv ag: qHTS of GLP-1 Receptor Inverse Agonists (Inhibition Mode) | Glucagon-like peptide 1 receptor (Homo sapiens), P43220 | HEK293 GLP-1R CRE-luciferase, luminescence, 24 h; GLP-1R form is constitutively active | Potency, µM (titrated, usually from 38.3 µM), for inactives: top-dose activity change, negative = inhibition, usual class: inhibitors | hit rate 1.6% among 410,000 | AID 624417, 2012; also: % is scaled to controls: 0 for no effect and ±100 for the full control effect; nearly all actives have a fitted effect of over 55% in size
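Constitutively active GLP-1R drives a cAMP-responsive luciferase in stably transfected HEK293 cells; test compounds are added after overnight (12 h) attachment and left 24 hr, and signal loss in luminescence marks inhibition.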
Glioma ERSR ind: qHTS for Inducers of the Endoplasmic Reticulum Stress Response (ERSR) in Human Glioma: qHTS; U87-MG GRP78 promoter luciferase reporter, 16 h; Potency, µM, without a hit: top-dose activation, hits mostly activators; hit rate 0.02% among 420,000; AID 602332, 2012; also: series mostly up to about 76 µM; % of control where 0% means no effect; nearly all actives have a fitted effect of over 35% in size
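Stably transfected U87-MG human glioma cells carrying a GRP78-based luminescent sensor were seeded at 1000 cells/well, pin-dosed with compounds and incubated 16 h. Luciferase reagent was then added, and end-point luminescence was read after 10 min at room temperature.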
GLP1R ag: qHTS of GLP-1 Receptor Agonists; HEK293 GLP-1R CRE-luciferase, luminescence, 4-6 h; cells express a hypersensitive GLP-1R form; Glucagon-like peptide 1 receptor (Homo sapiens), P43220; Potency, µM (doses to about 45.6 µM), without a hit: at the top dose activation, most hits filed as activators; hit rate 0.007% among 380,000; AID 624172, 2012; also: % of control where 0% means no effect
* = called active by the depositor; i = inactive; ? = inconclusive; nt = not tested or not shown; [ ] = another dose, or the depositor's remark. Calls follow the shape of the dose curve; as a rule, active = well fitted curve in the direction sought with a large enough effect; inconclusive = small, poorly fitted or top-dose-only effect, or another doubt; inactive = no such curve, though single readings can be large; an effect the other way counts as inactive or inconclusive. Potency is read from the fitted curve at half-maximal effect.

SMILES	PTHR1 agonist	GLS inhibitor	ALOX12 inh	GLP-1R inv ag	Glioma ERSR ind	GLP1R ag
COc1ccc(NC(=O)C2=C(C)NC(=O)NC2c2cccc(OCc3ccccc3)c2)cc1 (stereo unspecified)	nt	nt	-10.0%	nt	nt	nt
COc1ccc(Br)cc1/C=C/C(=O)Nc1ccc(C)cc1	-22.3%	-1.1%	0.7%	4.47µM*	0.6%	5.8%
CC1=C(C(=O)OCc2ccccc2)C(c2ccc(C)o2)C2=C(CCCC2=O)N1 (stereo unspecified)	-8.5%[57.5 µM]	25.0%	98.9%	3.3%	-4.3%	-0.5%
COc1cc2ccccc2cc1C(=O)N(CCN(C)C)c1nc2c(OC)ccc(OC)c2s1	-14.4%	0.6%	?	?	-17.1%	-5.0%
Cc1c(C#N)c(NC(=O)CCl)n(Cc2cccs2)c1C	-16.1%	-8.6%	-20.8%	5.62µM*	-14.2%	-1.2%
COc1cc(C2c3sc(=O)[nH]c3SC3C(=O)N(c4ccc(Br)cc4)C(=O)C32)ccc1O (stereo unspecified)	-6.9%	23.1%	39.8µM*	14.6%	-4.0%	-0.6%
Cc1ccc(C(=O)/C=C/c2ccc(-c3ccccc3Br)o2)cc1	nt	nt	1.12µM*	nt	nt	nt
Cc1ccc(C)c(NC(=O)C(Sc2nc3ccc(C)cc3[nH]2)c2ccccc2)c1 (stereo unspecified)	-48.2%	-10.2%	8.9%	3.16µM*	-2.7%	0.6%
O=C1NC(C(=O)O)=CC(c2ccc(Br)cc2)N1 (stereo unspecified)	nt	nt	-38.9%	nt	nt	nt
Cc1ccc(CNC2CC2)cc1	nt	nt	-5.6%	nt	nt	nt
N#CC(c1ccc([N+](=O)[O-])cc1)C(CC(=O)c1ccccc1)c1ccccc1 (stereo unspecified)	i	-2.2%	-3.1%	11.2µM*	-1.4%	9.3%
O=C(c1cnc(Cc2c[nH]c3ccccc23)c(I)c1)N1CCOCC1	nt	nt	20µM*	nt	nt	nt
C#CCOCCOCCOCCNc1nc(N2CCN(C(=O)[C@H](CCCCN)n3cc(CC(C)O)nn3)CC2)nc(N2CCN(C(=O)[C@H](CCCCN)n3cc(CC(C)O)nn3)CC2)n1 (stereo partly specified)	i	-1.0%	12.6µM*	-3.5%	-3.8%	-2.9%
Cc1ccc(NC(=O)c2ccc(Cl)cc2Cl)nc1	nt	nt	1.2%	nt	nt	nt
CCCCc1ccc(NC(=S)NCCc2ccc(Cl)cc2)cc1	nt	nt	31.6µM*	nt	nt	nt
Cc1ccc(NC(=S)NC(=O)c2c(-c3ccccc3Cl)noc2C)cc1	i	10.3%	?	-57.1%	-0.1%	-3.0%
Cn1c(=O)cnc2cnc(OCc3ccccc3)nc21	nt	nt	?	nt	-2.0%	nt
CC1CCN(CC(=O)Nc2nc(-c3ccccc3)cs2)CC1	i	5.0%	0.0%	5.62µM*	-1.5%	-8.3%
O=C(O)C1(c2cccc(Cl)c2)CC1	nt	nt	13.2%	nt	nt	nt
COc1ccccc1CNc1nc(-c2ccc(N(C)C)cc2)nc2ccccc12	nt	nt	28.2µM*	nt	-8.1%	nt
COc1ccccc1C(=O)N(CCN(C)C)c1nc2cc(C)cc(C)c2s1	14.2%	2.0%	?	11.2µM*	-3.8%	8.4%
O=C(NC(=S)Nc1ccccc1N1CCOCC1)c1cccc([N+](=O)[O-])c1	-11.1%	22.9%	408.0%	3.55µM*	1.0%	17.2%
COc1ccc(C(=O)NC(=S)Nc2ccccc2N2CCOCC2)cc1Br	i	14.3%	15.8µM*	?	-4.1%	-1.7%
O=C(O)c1ccc(Nc2ncc3c(n2)-c2ccc(Cl)cc2C(c2c(F)cccc2F)=NC3)cc1	nt	nt	15.3µM*	nt	nt	nt
O=C(Nc1ccc(Cl)c(S(=O)(=O)N2CCOCC2)c1)c1ccccc1-c1ccc(C(F)(F)F)cc1	i	-6.2%	-7.0%	2.82µM*	-3.9%	19.1%
SMILES	PTHR1 agonist	GLS inhibitor	ALOX12 inh	GLP-1R inv ag	Glioma ERSR ind	GLP1R ag
Cc1ccsc1CN(C)CC(=O)Nc1cccc(S(=O)(=O)N(C)c2ccccc2)c1	-26.2%	5.6%	20.2%	8.91µM*	-3.9%	-24.5%
CC(C)(C)n1nnnc1C(c1ccc(C(F)(F)F)cc1)N(Cc1ccccc1)Cc1ccco1 (stereo unspecified)	-21.8%[57.5 µM]	-6.7%	430.2%	5.62µM*	-4.0%	-8.2%
COc1ccc(Nc2ccnc3ccccc23)cc1	-10.7%	3.8%	91.1%	?	-1.4%	-23.8%
CCc1ccc(C(O)(CNCc2ccccc2)c2ccccc2)cc1 (stereo unspecified)	-2.7%	-0.8%	-1.4%	11.2µM*	1.2%	-4.8%
CCCCCNC(=O)C(C1CC1)n1c(=O)c(-c2ccco2)nc2ccccc21 (stereo unspecified)	i	nt	35.5µM*	5.0%	nt	nt
CCOC(=O)c1ccc(NC(=O)c2cc[n+]([O-])cc2)cc1	nt	nt	8.7%	nt	nt	nt
COCCN1CN(S(=O)(=O)c2ccccc2)c2nc3ccccc3nc21	-2.8%[57.5 µM]	5.3%	?	6.7%	4.4%	4.6%
Cc1ccc(C(=O)NCC(C)(C)CNC(=O)c2ccc(C)o2)o1	nt	nt	-1.4%	nt	nt	nt
O=C(CSCc1cccs1)NCC1CCCO1 (stereo unspecified)	nt	nt	0.7%	nt	nt	nt
CC(=O)Nc1ccc(CNC(=O)Cc2c(Cl)cccc2Cl)cc1	nt	nt	-49.3%	nt	nt	nt
COc1cccc(CNC(=O)C2CCN(C(=O)N3CC(C)Oc4ccc(C)cc43)CC2)c1 (stereo unspecified)	nt	nt	-9.8%	nt	nt	nt
CO/N=C(/C(=O)N[C@@H]1C(=O)N2C(C(=O)O)=C(CSc3cnns3)CS[C@H]12)c1csc(N)n1	nt	31.6µM*	nt	nt	-2.4%	-4.4%
O=c1c2ccccc2nc(-c2ccccc2)n1O	i	-2.4%	?	-7.5%	-3.4%	-4.6%
Cc1cc(C)c2c(=O)cc(C(=O)N3CCN(c4cccc(Cl)c4)CC3)oc2c1	nt	nt	7.3%	nt	nt	nt
O=S(=O)(c1ccccc1)N1CCN(Cc2coc(-c3cccs3)n2)CC1	nt	nt	-1.9%	nt	nt	nt
COc1ccc(C2/C=C\CN(C(=O)Nc3ccccc3)CC(=O)N2Cc2ccc(F)cc2)cc1 (stereo unspecified)	i	16.5%	0.0%	-2.4%	-4.1%	-0.5%
O=C(Nc1ccc(SC(F)F)cc1)c1cc(-c2ccccc2)nc2ccccc12	nt	nt	39.8µM*	nt	nt	nt
COc1cc(C2NC(=O)C(C#N)=C(S)N2c2ccccc2)ccc1OC(C)C (stereo unspecified)	i	20.8%	14.1µM*	15.6%	-5.0%	5.9%
COCCN1C(=O)c2ccccc2NC1c1cc2ccccc2[nH]c1=O (stereo unspecified)	nt	nt	0.8%	nt	nt	nt
COc1ccccc1C1CC(=O)N(c2cccc(F)c2)C2=C1C(=O)OC2 (stereo unspecified)	nt	nt	45.2%	nt	nt	nt
N#CC(c1cccc([N+](=O)[O-])c1)C(CC(=O)c1ccccc1)c1ccccc1 (stereo unspecified)	-15.4%	2.1%	11.6%	?	-1.5%	-1.0%
COC/C=C/C1=CC2=CC(=O)C(C)(OC(=O)C3CCCC3)C(=O)C2=CO1 (stereo unspecified)	14.5%	?	22.4µM*	15.3%	-0.5%	-4.8%
